According to PubChem BioAssay AID1159580 (chemical genetic matrix, 2015):
About 2,000 (36%) of roughly 5,500 compounds were called active. Roughly 18% stayed inconclusive and do not appear here. Cut-off read from the data, not from the text of the source: active = normalized growth mostly below about 0.91 (no sharp cut-off); inconclusive = no clear call, values can overlap the other calls; inactive = mostly above about 0.92. Some of the results follow.

Assay: chemical genetic growth profiling, strain panel (AID 1159580);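 note: tested at 20 µM; growth read once vehicle control cultures reached saturation at 30 °C; 1 = growth at the plate median or of vehicle wells; lower values mean less growth of the strain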
Conditions: growth OD

Measured: normalized growth

FC(F)(F)c1cc(-c2noc(C3CCc4ccccc4O3)n2)cc(C(F)(F)F)c1 (centres undefined)
inactive: S. cerevisiae deletion strains, locus YAL013W, strain DEP1, stronger effect = lower value 0.999 | S. cerevisiae deletion strains, locus YBR229C, strain ROT2, stronger effect = lower value 1.02 | S. cerevisiae deletion strains, locus YCL061C, strain MRC1, stronger effect = lower value 0.988 | S. cerevisiae deletion strains, locus YDL101C, strain DUN1, stronger effect = lower value 0.995 | S. cerevisiae deletion strains, locus YDL134C, strain PPH21, stronger effect = lower value 1.03 | S. cerevisiae deletion strains, locus YDR150W, strain NUM1, stronger effect = lower value 0.942 | S. cerevisiae deletion strains, locus YEL061C, strain CIN8, stronger effect = lower value 1.01 | S. cerevisiae deletion strains, locus YGR078C, strain PAC10, stronger effect = lower value 0.988 | S. cerevisiae deletion strains, locus YGR229C, strain SMI1, stronger effect = lower value 1 | S. cerevisiae deletion strains, locus YHR030C, strain SLT2, stronger effect = lower value 1.05 | S. cerevisiae deletion strains, locus YHR087W, strain rtc3, stronger effect = lower value 0.994 | S. cerevisiae deletion strains, locus YJR043C, strain POL32, stronger effect = lower value 0.998 | S. cerevisiae deletion strains, locus YJR075W, strain HOC1, stronger effect = lower value 0.97 | S. cerevisiae deletion strains, locus YKL190W, strain CNB1, stronger effect = lower value 1.02 | S. cerevisiae deletion strains, locus YLR039C, strain RIC1, stronger effect = lower value 1.04 | S. cerevisiae deletion strains, locus YLR058C, strain SHM2 (second series), stronger effect = lower value 0.995 | S. cerevisiae deletion strains, locus YLR085C, strain ARP6, stronger effect = lower value 0.98 | S. cerevisiae deletion strains, locus YLR262C, strain YPT6, stronger effect = lower value 1.04 | S. cerevisiae deletion strains, locus YML094W, strain GIM5, stronger effect = lower value 0.982 | S. cerevisiae deletion strains, locus YMR219W, strain ESC1, stronger effect = lower value 1 | S. cerevisiae deletion strains, locus YMR263W, strain SAP30, stronger effect = lower value 0.993 | S. cerevisiae deletion strains, locus YNL153C, strain GIM3, stronger effect = lower value 0.998 | S. cerevisiae deletion strains, locus YNL298W, strain CLA4 (second series), stronger effect = lower value 1.01 | S. cerevisiae deletion strains, locus YNL322C, strain KRE1, stronger effect = lower value 0.985 | S. cerevisiae deletion strains, locus YNR030W, strain Alg12, stronger effect = lower value 0.996 | S. cerevisiae deletion strains, locus YPL055C, strain LGE1, stronger effect = lower value 0.96 | S. cerevisiae deletion strains, locus YPL241C, strain CIN2, stronger effect = lower value 0.985 | S. cerevisiae deletion strains, locus YPR135W, strain CTF4, stronger effect = lower value 1.11 | S. cerevisiae strains, strain wild type, stronger effect = lower value 1
